Source: PubChem BioAssay (National Center for Advancing Translational Sciences (NCATS))
Only some compounds are listed: those with a hit (about 3.1% of all), similar ones and a draw of the others.
IDH1 R132H inh – blocks human mutant IDH1 R132H enzyme | O75874 | IDH1-R132H enzyme, NADPH consumption, diaphorase/resazurin fluorescence | Potency, µM (doses to about 76.6 µM), inactives show at the highest dose activity change, negative = inhibition, usual class: inhibitors | hit rate 0.093% among 390,000 | AID 602179; also: % is scaled to controls: 0 for no effect and ±100 for the full control effect; nearly all actives have a fitted effect of over 65% in size
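IDH1-R132H (0.5 ug/mL) preincubated 30 min with compound, then NADPH (0.016 mM) and alpha-KG (2 mM) added; 80 min at RT, pH 7.5. Remaining NADPH coupled via diaphorase/resazurin to fluorescence (540/590 nm); concentration-response curves normalized to no-enzyme control.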
A549 viability – A549 cytotoxicity, counter-screen for Nrf2 inhibitors | Potency, µM (doses to about 46 µM), for the others: at the highest dose activity change, negative = cytotoxicity, actives largely listed as inhibitors | hit rate 0.16% among 390,000 | A549 ARE-Fluc cells, CellTiter-Fluor viability, 18-24 h; also: % is scaled to controls: 0 for no effect and ±100 for the full control effect
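A549 ARE_Fluc cells in 5% FBS OPTI-MEM were exposed to compounds in concentration-response for 18-24 h at 37 deg C. Viability was read by CellTiter-Fluor fluorescence (Ex 405/Em 525) after 30 min, before the luciferase read.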
TrxR1 substrate – rat thioredoxin reductase 1 substrate activity. AID 588456. purified TrxR1 substrate turnover, NADPH consumption readout. Potency, µM (titrated, usually from 114 µM), for the others: top-dose activity change, negative = substrate turnover. O89049. hit rate 0.01% among 390,000; also: % is scaled to controls: 0 for no effect and ±100 for the full control effect; nearly all actives have a fitted effect of over 50% in size
Target sequence (O89049 whole entry, looked up): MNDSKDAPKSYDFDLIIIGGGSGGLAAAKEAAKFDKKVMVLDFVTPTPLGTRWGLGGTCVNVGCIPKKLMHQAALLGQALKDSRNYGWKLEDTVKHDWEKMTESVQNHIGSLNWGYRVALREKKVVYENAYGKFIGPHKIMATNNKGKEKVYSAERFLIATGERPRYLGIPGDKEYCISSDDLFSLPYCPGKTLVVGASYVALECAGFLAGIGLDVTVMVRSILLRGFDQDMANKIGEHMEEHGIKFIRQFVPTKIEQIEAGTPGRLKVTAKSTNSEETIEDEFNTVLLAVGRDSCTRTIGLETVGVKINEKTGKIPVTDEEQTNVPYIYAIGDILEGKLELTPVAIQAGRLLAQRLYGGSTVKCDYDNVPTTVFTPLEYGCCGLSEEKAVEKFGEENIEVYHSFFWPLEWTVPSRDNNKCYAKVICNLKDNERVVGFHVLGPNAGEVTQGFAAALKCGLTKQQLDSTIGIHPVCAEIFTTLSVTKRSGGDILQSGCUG
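Rat TrxR1, dispensed at 90 nM, was prereduced with 400 uM NADPH (final) for 5 min at ~22 deg C, then incubated with compound 15 min before 400 uM selenite. A first-read NADPH fluorescence drop versus no-compound background flagged substrates.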
Mito fusion act – inhibitors of mitochondrial division or activators of mitochondrial fusion; S. cerevisiae fusion-defective mutant growth rescue, CellTiterGlo 48 h; Potency, µM (highest dose often 46.1 µM), inactives show at the top dose growth rescue (activation), actives largely listed as activators; hit rate 0.23% among 320,000; AID 485298; also: % of control where 0% means no effect; nearly all actives have a fitted effect of over 45% in size
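Growth-rescue viability read-out: after 48 h at the non-permissive 37C in glycerol/ethanol YPEG, yeast mitochondrial fusion mutants are measured by CellTiterGlo luminescence; compounds (23 nl pinned per well) restoring growth score as division inhibitors or fusion activators.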
TrxR1 inh – rat TrxR1 inhibition; O89049; recombinant rTrxR1, NADPH fluorescence consumption, selenite substrate; Potency, µM (highest dose often 114 µM), for inactives: at the top dose activity change, negative = inhibition, most hits filed as inhibitors; hit rate 1% among 390,000; also: % is scaled to controls: 0 for no effect and ±100 for the full control effect; nearly all actives have a fitted effect of over 65% in size
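Rat TrxR1 (90 nM in the dispensed reagent) was pre-reduced with 400 uM NADPH for 5 min at room temperature, then incubated with compound for 15 min. After 400 uM selenite was added, NADPH fluorescence (Ex 340/Em 450 nm) was followed for 8 min.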
Nrf2 block – Nrf2 pathway inhibition. A549 ARE-Fluc reporter, luciferase luminescence, 18-24 h. Potency, µM (highest dose often 46 µM), for the others: at the top dose activity change, negative = inhibition, most hits filed as inhibitors. hit rate 2.1% among 360,000. AID 504444; also: % is scaled to controls: 0 for no effect and ±100 for the full control effect; nearly all actives have a fitted effect of over 60% in size
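Reporter: ARE-Fluc in A549. Exposure: 18-24 h, 37 °C, 5% CO2, 5% FBS OPTI-MEM. Readouts: fluorescent cytotoxicity (CellTiter-Fluor), then luminescent Nrf2 signal after BugLite.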
Active calls of the source: *; ? = inconclusive; / = not tested or not shown; [ ] = remark or other dose. Calls follow the shape of the dose curve; as a rule, active = well fitted curve in the direction sought with a large enough effect; inconclusive = small, poorly fitted or top-dose-only effect, or another doubt; inactive = no such curve, though single readings can be large; an effect the other way counts as inactive or inconclusive. Potency is read from the fitted curve at half-maximal effect.

SMILES	IDH1 R132H inh	A549 viability	TrxR1 substrate	Mito fusion act	TrxR1 inh	Nrf2 block
O=C1c2ccccc2C(=O)N1c1cccc2ccncc12	/	5%	/	/	/	6%
Cc1cccc(CNC(=O)c2cnc3sc(N4CCCCCC4)nn3c2=O)c1	5%	9%	3%[57.1 µM]	/	10%[57.1 µM]	27%
CCOC(=O)COc1ccccc1/C=C\[N+](=O)[O-]	5%	?	-2%	0%	2.8µM*	?
S=C(NCCCc1cnc[nH]1)NCCN(Cc1ccc(Cl)c(Cl)c1)c1ccc(Br)cn1	/	3%	/	/	/	11%
O=C(CCN=C1NS(=O)(=O)c2ccccc21)Nc1ccc(F)cc1Cl	7%	10%	15%	/	31%	9.2µM*
COc1ccc(OCC(=O)Nc2cc(-c3nn(C)c(=O)c4ccccc34)ccc2OC)cc1	0%	-14%	1%	0%	4%	23µM*
CCc1ccc(NC(=O)c2sc3nc(C)c(Cl)c(C)c3c2NC(=O)c2ccccc2OC)cc1	-5%	8%	2%	/	22%	4%
CCOC(=O)c1c(NC(=O)COC(=O)c2cccnc2OCC)sc(C(=O)N(CC)CC)c1C	5%	-25%	-6%	/	4%	15µM*
CCOc1ccccc1N(C(=O)c1snc(C(N)=O)c1N)C(C(=O)NCCC(C)C)c1ccco1 (centres undefined)	-19%	?	-2%	5%	-15%	26µM*
Cc1oc2ncn(CC(C)C)c(=O)c2c1C(=O)NCCCN1CCCCC1	-8%	15%	-6%	/	14%	?
COc1cccc(-c2nnc(NC(=O)c3ccc(S(=O)(=O)N4CC(C)OC(C)C4)cc3)o2)c1 (centres undefined)	-8%	-23%	-13%	4%	-16%	9.2µM*
CCN(C(=O)Cn1nnc2sc(-c3ccccc3)cc2c1=O)c1cccc(C)c1	/	11%	0%	/	-2%	26%
C/C(=N\NC(=O)c1ccccn1)c1ccc(Cl)cc1	?	0%	-1%[57.1 µM]	0%	2%[57.1 µM]	10%
O=C(Nc1cc(Sc2ccccn2)cc([N+](=O)[O-])c1)c1cccc(F)c1	2%	-9%	6%	18µM*	11%	18µM*
CCN(Cc1ccccc1)S(=O)(=O)c1cc(Br)cc2c1N(C(=O)C1CC1)CC2	8%	1%	8%[2.29 µM]	/	22%	-16%[9.27 µM]
CC(=O)c1cc2c(cc1N/C(=N/S(=O)(=O)c1ccc(Cl)cc1)c1ccc(F)cc1)OCO2	-3%	9%	8%[57.1 µM]	/	16%[57.1 µM]	/
COc1cc(F)c(S(=O)(=O)N2CCN(S(=O)(=O)c3ccc(NC(C)=O)cc3)CC2)c(F)c1	/	6%	/	/	/	-6%
CCOC(=O)Cc1csc(NC(=S)NC(=O)c2ccc(C)cc2)n1	12%	-10%	-6%	1%	-4%	2.1µM*
Cc1oc2ccc(O)c(CN(C)Cc3ccccc3)c2c1C(=O)Nc1cccc(C(F)(F)F)c1	12%	0%	0%	/	11%	?
Cc1sc(-n2cccc2)c(C(C)NC(=O)Nc2cccc(C(F)(F)F)c2)c1C (centres undefined)	/	-19%	-2%	/	10%	?
Cc1ccc(Cn2ccc(NC(=O)c3cc(-c4cccc(Cl)c4)on3)n2)cc1	0%	?	7%	-3%	-4%	21µM*
COC(=O)c1cccc(Nc2c3c(nc4ccccc24)CCC3)c1	-8%	-27%	7%[57.1 µM]	7%	0%[57.1 µM]	23µM*
CC(C)(C)OC(=O)NCCC(=O)Oc1ccc2ccc(=O)oc2c1	0%	-3%	102%	-1%	50µM*	-9%
O=C(NCCNc1ccc([N+](=O)[O-])cc1C(F)(F)F)c1ccc(F)cc1	-5%	?	-12%	20%	-6%	21µM*
O=C(CCCN1C(=O)/C(=C/c2ccc3c(c2)OCO3)SC1=S)Nc1ccc(C(=O)O)cc1	-3%	3%	-16%	-1%	-20%	10µM*
COc1cc(C(=O)Oc2cccc(Nc3ncnc4ccccc34)c2)cc(OC)c1OC	-1%	-17%	37%	-5%	57%	15µM*
